# Screening results from PubChem.
# ssDAF12 agonist = S. stercoralis DAF-12 activation, primary screen | activation, % at 6.8 µM | 1% of 370,000 active | HEK293 ssDAF-12/GRIP1 lit1-tk-luc reporter, luminescence; % of 3 µM dafachronic acid response;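 active = activation above the mean over all tested compounds plus 3 SD, cut at about 0.9% in these data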;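 note: 0% = DMSO-only wells and 100% = 3 µM delta7-dafachronic acid wells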
# hgDAF-12 ag = activates the H. glycines DAF-12 receptor ligand-binding domain | activation, % at 6.8 µM | 1.8% of 370,000 active | HEK293 GAL4-hgDAF12 UAS-luciferase reporter, agonist luminescence; normalized to butyrate control;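 active = activation above a cutoff set at the mean of all screened compounds plus 3 SD, cut at about 10% in these data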;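 note: 0% = DMSO wells and 100% = sodium butyrate wells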
# DAX1 inh-1 = NR0B1 (DAX1) inhibition; AID 504766; inhibition, % at 6.75 µM; 0.99% of 340,000 active; HEK293 Gal4-DAX1 luciferase reporter, luminescence; P51843;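 active = inhibition above the mean over all tested compounds plus 3 SD, cut at about 4.2% in these data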;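 note: 0% = DAX1-transfected cells with DMSO and 100% = empty-vector control cells with DMSO; inhibition shows as a rise in luminescence from relieved DAX1 repression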
# Target sequence (P51843 207-470 limits assumed): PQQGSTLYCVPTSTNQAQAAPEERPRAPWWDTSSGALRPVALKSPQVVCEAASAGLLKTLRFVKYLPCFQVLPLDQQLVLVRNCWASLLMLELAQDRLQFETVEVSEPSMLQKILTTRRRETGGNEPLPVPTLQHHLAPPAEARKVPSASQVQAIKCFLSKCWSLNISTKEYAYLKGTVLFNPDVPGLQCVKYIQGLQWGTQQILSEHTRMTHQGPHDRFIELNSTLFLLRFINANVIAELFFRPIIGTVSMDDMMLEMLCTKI
# DAX1 inh-2 = DAX1 (NR0B1) inhibition, primary screen | inhibition, % at 6.8 µM | HEK293T StAR-luciferase reporter, SF-1/DAX-1 repression relief | 1.1% of 370,000 active;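 active = inhibition above the mean over all tested compounds plus 3 SD, cut at about 3.6% in these data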;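 note: 0% = DAX-1 cells with DMSO and 100% = cells lacking DAX-1 with DMSO; higher inhibition means more luminescence from relief of DAX-1 repression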
# hcDAF12 agonist = activates DAF-12 receptor from parasite H. contortus; 1.4% of 370,000 active; HEK293 hcDAF-12 lit1-tk-luc reporter, luminescence; 0% DMSO, 100% Δ7-dafachronic acid; AID 652067; activation, % at 6.8 µM;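 active = activation above the mean of all tested compounds plus 3 SD, cut at about 5.5% in these data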;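 note: 100% = response to 3 µM Δ7-dafachronic acid high control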
# LXR ag = LXR-beta agonism as hcDAF-12 counter-screen | shares compounds with hcDAF12 agonist | HEK293 Gal4-LXR tk-luc reporter, luminescence, 24 h; normalized: DMSO 0%, positive control 100% | activation, % at 6.8 µM | 3,400 tested, under 10 active | AID 743027;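 active = mean percent activation of the reporter above a cutoff set as the average over tested compounds plus their standard deviation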
# hcDAF12 conf = confirmation of H. contortus DAF-12 agonists; activation, % at 6.8 µM; 61% of 3,400 active; shares compounds with hcDAF12 agonist; HEK293 hcDAF-12 lit1-tk-luc reporter, luminescence; % of Δ7-dafachronic acid response;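 active = mean activation across triplicate tests above the threshold derived from the earlier primary screen, cut at about 5.5% in these data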;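 note: 0% = DMSO only wells and 100% = 3 µM Δ7-dafachronic acid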
# An asterisk follows results filed as active; nt = no result given. Hits are enriched below; roughly 4.1% of the tested compounds scored in any of these assays.
SMILES,ssDAF12 agonist,hgDAF-12 ag,DAX1 inh-1,DAX1 inh-2,hcDAF12 agonist,LXR ag,hcDAF12 conf
Cc1ccc(-c2nc(N/N=C/c3ccncc3)c3ccccc3n2)cc1,1.1*,10,-4,3,15*,2,20*
COc1ccc2c(c1OC)C(=O)N1c3ccccc3SC21 (stereo not drawn),1,12*,2,2,8.8*,1,7.5*
CCOC(=O)[C@]12CCCC3=C1N(CCC3)C(=O)[C@@H](CC(=O)NCCCOC)C2,0,1,nt,0,-1,nt,nt
Nc1cc2c3c(cccc3c1)C(=O)N(CCN1CCCC1)C2=O,1.8*,-6,-1,-1,16*,0,12*
N#Cc1cnc(Nc2nc3ccccc3o2)nc1-c1ccccc1,-1,-1,-1,-1,0,nt,nt
O=C(Nc1ccc2c(c1)OCO2)Nc1ccc(Cl)cc1Cl,-1,7,-1,1,1,nt,nt
COc1ccc(C(=O)Nc2sc(C)c(C)c2CN2CC(C)OC(C)C2)cc1 (stereo not drawn),0,11*,3,3.9*,8.9*,0,4
COc1ccc(-n2c(COc3ccccc3)nnc2SCc2nc3ccccc3[nH]2)cc1,-1,-1,nt,1,0,nt,nt
Clc1ccc(-c2nc3c4ccccc4ccn3c2CC2CCCCC2)cc1,1.6*,6,nt,1,6.7*,0,6.7*
COc1ccc(C(C)(C)C)cc1NC(=O)CNc1cccc2ccccc12,-1,-3,-1,0,7.6*,0,0
O=C(N[C@H](C(=O)N1CCC[C@H]1C(=O)NCCc1ccccc1Cl)c1ccccc1)C1CCCC1,-1,2,nt,-1,-2,nt,nt
c1cncc(-c2nc(-c3ccco3)cs2)c1,0,3,0,0,-1,nt,nt
O=S(=O)(c1sccc1Br)n1c(CN2CCOCC2)nc2ccccc21,-2,-2,nt,0,-3,nt,nt
Cc1ccccc1N=Nc1c(N)[nH]n(-c2ccccc2)c1=O,1,8,nt,2,6.8*,1,5
Cc1ccn2cc(-c3ccc(O)c(O)c3)nc2c1,1,9,-2,3,7.0*,1,7.5*
O=C1C(C=Nc2ccccc2)=C(O)c2ccccc21,1.8*,13*,-1,4.5*,16*,2,11*
COc1ccccc1Cc1c(-c2cccc(Cl)c2)nc2c3ccccc3ccn12,0,5,nt,2,2,nt,nt
O=C(C1CCCN(S(=O)(=O)c2ccc([N+](=O)[O-])cc2)C1)N1CCN(Cc2ccccc2)CC1 (stereo not drawn),-2,-2,nt,-3,-6,nt,nt
COc1ccc(Nc2nc(-c3c[nH]c4ccccc34)cs2)cc1,1,6,-1,1,11*,0,5
Cc1c(Cl)cnc(NC(=O)COC(=O)CCS(=O)(=O)c2ccccc2)c1Cl,-1,0,0,-1,1,nt,nt
Cn1nc(-c2ccccc2)c2nc3ccccc3nc21,1,3,0,0,6.8*,0,6.1*
COc1ccc(Cl)cc1NC(=O)C1CCCO1 (stereo not drawn),-1,1,1,0,-2,nt,nt
COc1ccc(Nc2cccc3ccccc23)cc1,1.3*,5,0,1,6.9*,1,6.5*
C[C@H]1[C@@H](N(C)CC2CCCCC2)CC[C@@]23CCCN2C(=O)CCC[C@@H]13,-2,0,nt,nt,-1,nt,nt
CC(c1nc2ccccc2[nH]1)n1c(-c2ccncc2)nc2ccccc21 (stereo not drawn),-1,1,nt,0,-1,nt,nt
SMILES,ssDAF12 agonist,hgDAF-12 ag,DAX1 inh-1,DAX1 inh-2,hcDAF12 agonist,LXR ag,hcDAF12 conf
CN(C(=O)CSc1nnc(NC2CCCCC2)s1)C1CCS(=O)(=O)C1 (stereo not drawn),-1,-1,0,0,-2,nt,nt
COc1ccccc1C(=O)NNC(=O)C1CCN(C(=O)OC(C)(C)C)CC1,0,1,0,0,7.1*,0,5
Nc1cc(N)cc(-c2nc3ccccc3[nH]2)c1,0,2,0,1,8.9*,0,4
C[C@H]1C2CC(OC(=O)NCc3ccc(Cl)cc3)C(C2)[C@H]2CCCCN21 (stereo partly drawn),-1,1,nt,1,-1,nt,nt
O=C(NCCCn1ccnc1)c1cc2ccccc2oc1=O,-1,0,1,1,2,nt,nt
Cn1c(C=O)c(-c2ccc3cc[nH]c3c2)c2ccccc21,0,4,3,0,7.7*,0,5
O=c1cccc2n1Cc1cc3ccccc3nc1-2,0,10,3,2,14*,1,9.7*
Clc1cc(Cl)cc(CNC2CCC23CCCCC3)c1 (stereo not drawn),-1,0,nt,nt,-1,nt,nt
CCN1CCN(C(=O)C2CCN(c3nnc(-n4c(C)ccc4C)s3)CC2)CC1,0,4,2,0,11*,0,1
CCN(CC)C(=O)CC[C@H]1CC[C@]2(CCCN(Cc3ccc(Br)cc3)C2)O1,-2,-1,nt,0,0,nt,nt
O=C1CCN(Cc2ccccc2)C=C1c1ccc2ccccc2c1,1.0*,11*,3,2,9.4*,1,7.0*
Cc1[nH]n(-c2ccccc2)c(=O)c1N=Nc1ccc(Cl)cc1,0,2,0,0,8.6*,0,5
Cc1cc(N2CCN(C(=O)Oc3ccc(-c4ccccc4)cc3)CC2)c2ccccc2n1,-2,-5,nt,-5,-6,nt,nt
CCn1ncc(Br)c1C(=O)Nc1ccc(C(C)C)cc1,-1,10,1,0,7.8*,0,3
C/C(=N\OCc1cccc(C(=O)O)c1)c1ccc(Cl)cc1,1,13*,nt,3,8.8*,1,5
N=c1oc2cc(O)ccc2cc1C(=O)Nc1nc2ccccc2s1,-1,1,3,1,7.2*,2,11*
COc1ccc(C(=O)Nc2ccccc2C(=O)Nc2cc(C)ccn2)cc1,-2,5,1,1,3,nt,nt
C[C@H]1[C@@H](NCC2CCCCC2)CC[C@@]23CCCN2C(=O)CCC[C@@H]13,-2,2,nt,nt,2,nt,nt
O=C(CSc1nccc2ccccc12)N1CCN(c2ccccn2)CC1,-1,2,-1,3,8.2*,0,1
O=C(CSc1nc2ccccc2s1)Nc1cc(S(=O)(=O)N2CCOCC2)ccc1O,0,0,1,0,9.7*,0,5
Cc1ccc(-n2c(SCC(N)=O)nnc2-c2ccco2)cc1,-2,-1,1,-1,0,nt,nt
C=CCn1c(SCC(=O)N2CCN(c3ccccc3)CC2)nc2c([nH]c3ccccc32)c1=O,0,2,3,1,9.4*,0,4
